Measurements reported in PubChem BioAssay (Tox21).
Inconclusive results are not listed. Entries that show only a call come without a potency. Values without a mark were called inactive. The source made the active and inactive calls. Calls come from the whole dose curve; as a rule, active = well fitted curve in the direction sought with a large enough effect in the repeat runs; inconclusive = weak or mixed curves; inactive = no such curve, though single readings can be large; an effect the other way counts as inactive or inconclusive.

How the values were obtained:
[1] = Caspase-3/7 induction in HepG2 cells by small molecules, qHTS cell viability counter screen (AID 1346981); note: series mostly up to about 92 µM; nearly all actives have a fitted effect of over 30% in size
How it was run: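 Viability determined by CellTiter-Fluor fluorescence in HepG2 wells also used for the luminescent Caspase-Glo 3/7 read. Compounds were present for 16 hr at 37 C, 5% CO2 before reagent addition.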

[2] = target: Nuclear receptor subfamily 1 group I member 2 (Rattus norvegicus) (UniProt Q9R1A7); experiment: Rat pregnane X receptor (rPXR) activation by small molecules, qHTS assay (AID 1346983); conditions: rPXR luciferase reporter cells, One-Glo luminescence, 24 h; max activation: hits give high values; note: nearly all actives have a fitted effect of over 20% in size
Sequence of Nuclear receptor subfamily 1 group I member 2 (Rattus norvegicus) (Q9R1A7 whole entry, looked up): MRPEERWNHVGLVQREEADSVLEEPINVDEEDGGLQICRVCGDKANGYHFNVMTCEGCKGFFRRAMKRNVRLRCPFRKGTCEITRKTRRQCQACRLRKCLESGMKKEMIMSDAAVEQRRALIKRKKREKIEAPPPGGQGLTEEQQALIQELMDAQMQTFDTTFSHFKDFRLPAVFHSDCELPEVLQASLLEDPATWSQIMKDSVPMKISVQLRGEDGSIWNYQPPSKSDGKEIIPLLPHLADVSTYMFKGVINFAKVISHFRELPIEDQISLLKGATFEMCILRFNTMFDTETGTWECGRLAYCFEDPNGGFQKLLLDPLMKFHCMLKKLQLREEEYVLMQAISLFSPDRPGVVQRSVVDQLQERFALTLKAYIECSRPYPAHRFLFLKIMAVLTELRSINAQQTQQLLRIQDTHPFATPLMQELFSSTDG
How it was run: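 Cell-based rPXR luciferase reporter assay, 2,000 cells per well, rested 5hr at 37 C before compound addition in DMSO, then 24 hr at 37 C. One-Glo reagent was added and luminescence read after 30 min at room temperature.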

[3] = target: Nuclear receptor subfamily 1 group I member 2 (Homo sapiens) (UniProt O75469); experiment: CYP3A4 induction through human pregnane X receptor (PXR) by small molecules, qHTS assay (AID 1346984); note: nearly all actives have a fitted effect of over 40% in size; note: potency is the fitted concentration of half-maximal effect
Sequence of Nuclear receptor subfamily 1 group I member 2 (Homo sapiens) (O75469 whole entry, looked up): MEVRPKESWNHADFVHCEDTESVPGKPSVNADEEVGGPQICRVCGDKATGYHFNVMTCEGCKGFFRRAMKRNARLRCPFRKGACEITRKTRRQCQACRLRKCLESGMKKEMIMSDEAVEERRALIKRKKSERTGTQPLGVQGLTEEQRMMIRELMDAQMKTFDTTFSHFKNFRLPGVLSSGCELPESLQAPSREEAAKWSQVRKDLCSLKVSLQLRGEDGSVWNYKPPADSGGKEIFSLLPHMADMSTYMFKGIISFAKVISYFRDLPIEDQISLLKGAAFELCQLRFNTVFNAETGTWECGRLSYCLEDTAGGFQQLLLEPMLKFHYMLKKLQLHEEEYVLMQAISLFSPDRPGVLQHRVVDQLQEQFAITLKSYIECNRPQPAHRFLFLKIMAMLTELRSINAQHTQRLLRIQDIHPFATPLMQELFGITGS
How it was run: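 Readings come from a luciferase reporter: DPX-2 cells, which are HepG2 cotransfected with PXR and a CYP3A4-promoter construct, were exposed to test compounds for 24 h at 37C before One-Glo detection.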

[4] = target: Cytochrome P450 2D6 (Homo sapiens) (UniProt P10635); experiment: Cytochrome P450 Family 2 Subfamily D Member 6 (CYP2D6) small molecule antagonists: luciferase reporter qHTS assay (AID 1671196); note: nearly all actives have a fitted effect of over 50% in size; note: potency is the fitted concentration of half-maximal effect
Sequence of Cytochrome P450 2D6 (Homo sapiens) (P10635 whole entry, looked up): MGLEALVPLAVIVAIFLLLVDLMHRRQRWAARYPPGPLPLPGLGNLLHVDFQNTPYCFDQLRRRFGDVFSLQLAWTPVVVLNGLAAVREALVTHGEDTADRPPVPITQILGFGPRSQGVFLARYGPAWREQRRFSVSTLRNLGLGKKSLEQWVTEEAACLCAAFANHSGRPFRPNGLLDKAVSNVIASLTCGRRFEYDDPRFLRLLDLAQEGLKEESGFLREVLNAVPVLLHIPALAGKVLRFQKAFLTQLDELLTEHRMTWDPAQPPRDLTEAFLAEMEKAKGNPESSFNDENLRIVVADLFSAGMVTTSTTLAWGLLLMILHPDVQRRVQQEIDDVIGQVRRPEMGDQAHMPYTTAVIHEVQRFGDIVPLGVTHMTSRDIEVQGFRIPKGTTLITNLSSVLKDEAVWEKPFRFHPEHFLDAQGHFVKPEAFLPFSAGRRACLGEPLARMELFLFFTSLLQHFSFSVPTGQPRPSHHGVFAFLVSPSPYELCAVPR
How it was run: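 Each well received CYP2D6 with its proluciferin substrate and chemical, sat 10 min, then got NADPH regeneration solution for 1 h at room temperature. Luminescence in RLU served as the activity measure.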

[5] = target: Cytochrome P450 2C9 (Homo sapiens) (UniProt P11712); experiment: Cytochrome P450 Family 2 Subfamily C Member 9 (CYP2C9) small molecule antagonists: luciferase reporter qHTS assay (AID 1671198); note: nearly all actives have a fitted effect of over 50% in size; note: potency is the fitted concentration of half-maximal effect
Sequence of Cytochrome P450 2C9 (Homo sapiens) (P11712 whole entry, looked up): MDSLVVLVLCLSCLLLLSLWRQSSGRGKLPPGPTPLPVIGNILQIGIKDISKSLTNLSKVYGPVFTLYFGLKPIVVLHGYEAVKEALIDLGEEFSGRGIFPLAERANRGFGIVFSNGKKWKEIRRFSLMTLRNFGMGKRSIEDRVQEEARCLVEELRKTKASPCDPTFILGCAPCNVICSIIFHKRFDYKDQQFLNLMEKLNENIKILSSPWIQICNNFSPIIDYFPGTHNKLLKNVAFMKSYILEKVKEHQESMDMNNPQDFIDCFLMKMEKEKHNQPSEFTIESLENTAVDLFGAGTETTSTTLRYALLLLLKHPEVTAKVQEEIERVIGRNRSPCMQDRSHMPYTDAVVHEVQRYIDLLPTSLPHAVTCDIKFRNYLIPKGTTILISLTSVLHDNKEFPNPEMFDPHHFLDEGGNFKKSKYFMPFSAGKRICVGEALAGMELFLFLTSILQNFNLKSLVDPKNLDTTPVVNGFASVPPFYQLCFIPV
How it was run: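 CYP2C9 activity was measured with a P450-Glo proluciferin substrate. Enzyme–substrate mix was held with compound for 10 min at room temperature, then NADPH regeneration solution was added for 1 h at 37C. Luciferin product was read as luminescence.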

[6] = target: Voltage-gated inwardly rectifying potassium channel KCNH2 (Homo sapiens) (UniProt Q12809); experiment: Human Ether-a-go-go-Related Gene (hERG) channel small molecule antagonists: fluorescence cell-based qHTS assay (AID 1671200); note: nearly all actives have a fitted effect of over 50% in size; note: potency is the fitted concentration of half-maximal effect
Sequence of Voltage-gated inwardly rectifying potassium channel KCNH2 (Homo sapiens) (Q12809 whole entry, looked up): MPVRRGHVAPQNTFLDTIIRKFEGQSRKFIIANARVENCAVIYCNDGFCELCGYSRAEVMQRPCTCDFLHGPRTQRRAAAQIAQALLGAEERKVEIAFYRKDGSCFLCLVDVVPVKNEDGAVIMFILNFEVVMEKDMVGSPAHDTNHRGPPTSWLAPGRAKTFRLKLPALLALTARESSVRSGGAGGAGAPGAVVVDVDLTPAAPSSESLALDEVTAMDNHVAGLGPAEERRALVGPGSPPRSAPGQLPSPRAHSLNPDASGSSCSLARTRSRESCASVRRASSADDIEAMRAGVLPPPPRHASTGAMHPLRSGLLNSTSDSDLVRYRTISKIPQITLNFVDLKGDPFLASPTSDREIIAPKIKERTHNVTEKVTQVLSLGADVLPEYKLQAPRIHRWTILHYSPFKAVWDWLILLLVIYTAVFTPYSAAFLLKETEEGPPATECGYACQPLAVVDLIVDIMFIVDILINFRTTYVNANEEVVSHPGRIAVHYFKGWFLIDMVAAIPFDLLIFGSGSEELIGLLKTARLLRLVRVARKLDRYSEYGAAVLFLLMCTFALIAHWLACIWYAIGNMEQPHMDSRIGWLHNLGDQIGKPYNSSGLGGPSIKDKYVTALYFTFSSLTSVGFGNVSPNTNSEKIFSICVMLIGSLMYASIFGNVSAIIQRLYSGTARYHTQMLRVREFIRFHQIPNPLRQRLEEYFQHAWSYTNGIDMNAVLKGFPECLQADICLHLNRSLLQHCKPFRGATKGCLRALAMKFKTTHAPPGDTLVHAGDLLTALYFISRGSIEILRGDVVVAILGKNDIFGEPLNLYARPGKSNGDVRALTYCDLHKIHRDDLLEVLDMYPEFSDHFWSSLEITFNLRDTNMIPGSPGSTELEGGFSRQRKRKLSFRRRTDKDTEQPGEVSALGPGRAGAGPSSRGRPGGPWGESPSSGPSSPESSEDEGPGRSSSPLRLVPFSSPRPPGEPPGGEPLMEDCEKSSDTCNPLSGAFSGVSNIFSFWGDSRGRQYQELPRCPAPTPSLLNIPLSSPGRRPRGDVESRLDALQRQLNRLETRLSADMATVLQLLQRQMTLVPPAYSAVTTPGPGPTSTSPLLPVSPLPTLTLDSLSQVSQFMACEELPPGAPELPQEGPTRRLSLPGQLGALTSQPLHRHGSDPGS
How it was run: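 hERG-U2OS cells plated overnight at 37 C, loaded with FluxOR II dye 1 h at RT in dark; after 10 min, thallium stimulus added. Fluorescence (480/540 nm) read kinetically for 2 min at 1 s intervals.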

[7] = target: Nuclear receptor subfamily 1 group I member 2 (Homo sapiens) (UniProt O75469); experiment: Human pregnane X receptor (PXR) small molecule agonists, qHTS assay (AID 1346982); note: nearly all actives have a fitted effect of over 35% in size; note: potency is the fitted concentration of half-maximal effect
How it was run: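 Compound-induced hPXR transactivation of a CYP3A4 luciferase reporter was scored in HepG2 PXR-Luc cells over 24 hr at 37 C, 5% CO2, by luminescence.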

[8] = target: Cytochrome P450 2C19 (Homo sapiens) (UniProt P33261); experiment: Cytochrome P450 Family 2 Subfamily C Member 19 (CYP2C19) small molecule antagonists: luciferase reporter qHTS assay (AID 1671197); note: nearly all actives have a fitted effect of over 65% in size; note: potency is the fitted concentration of half-maximal effect
Sequence of Cytochrome P450 2C19 (Homo sapiens) (P33261 whole entry, looked up): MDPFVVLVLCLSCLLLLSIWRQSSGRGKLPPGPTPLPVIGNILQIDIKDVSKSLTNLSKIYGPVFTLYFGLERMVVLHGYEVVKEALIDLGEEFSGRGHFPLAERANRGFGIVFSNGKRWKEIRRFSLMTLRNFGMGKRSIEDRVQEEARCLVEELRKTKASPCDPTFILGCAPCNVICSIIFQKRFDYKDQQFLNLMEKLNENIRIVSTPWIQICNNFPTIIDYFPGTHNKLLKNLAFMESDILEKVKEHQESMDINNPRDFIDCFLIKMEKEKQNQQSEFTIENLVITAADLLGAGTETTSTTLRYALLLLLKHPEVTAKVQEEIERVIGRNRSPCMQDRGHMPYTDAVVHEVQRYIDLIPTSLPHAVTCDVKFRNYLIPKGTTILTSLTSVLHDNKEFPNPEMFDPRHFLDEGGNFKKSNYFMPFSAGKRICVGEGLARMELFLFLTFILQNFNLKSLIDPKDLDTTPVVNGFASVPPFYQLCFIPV
How it was run: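 Relative luminescence units recorded 20 min after the detection reagent stopped a 1 h, 37C CYP2C19 reaction on proluciferin substrate, which was started by NADPH regeneration following 10 min room-temperature compound preincubation; ketoconazole positive control.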

[9] = target: Cytochrome P450 1A2 (Homo sapiens) (UniProt P05177); experiment: Cytochrome P450 Family 1 Subfamily A Member 2 (CYP1A2) small molecule antagonists: luciferase reporter qHTS assay (AID 1671199); note: nearly all actives have a fitted effect of over 50% in size; note: potency is the fitted concentration of half-maximal effect
Sequence of Cytochrome P450 1A2 (Homo sapiens) (P05177 whole entry, looked up): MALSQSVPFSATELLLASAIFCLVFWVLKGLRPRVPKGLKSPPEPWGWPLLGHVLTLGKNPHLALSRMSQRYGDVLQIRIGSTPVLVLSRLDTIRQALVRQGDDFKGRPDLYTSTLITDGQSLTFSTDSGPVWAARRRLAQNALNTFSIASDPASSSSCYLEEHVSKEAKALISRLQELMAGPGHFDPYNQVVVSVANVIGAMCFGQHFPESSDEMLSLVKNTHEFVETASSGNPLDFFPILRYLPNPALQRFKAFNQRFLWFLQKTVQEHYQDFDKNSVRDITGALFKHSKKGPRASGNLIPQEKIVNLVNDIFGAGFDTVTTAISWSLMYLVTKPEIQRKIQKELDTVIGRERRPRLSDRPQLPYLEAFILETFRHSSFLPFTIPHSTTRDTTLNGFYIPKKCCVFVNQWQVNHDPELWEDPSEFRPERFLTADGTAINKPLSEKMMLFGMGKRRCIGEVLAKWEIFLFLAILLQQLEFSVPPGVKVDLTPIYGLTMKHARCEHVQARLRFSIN
How it was run: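 Enzymatic CYP1A2 assay, human, luminescent: 10 min compound–enzyme–substrate preincubation, 1 h NADPH-dependent turnover, 20 min detection step, room temperature throughout. Reduced light indicates lower CYP1A2 activity.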

[10] = target: Cytochrome P450 3A4 (Homo sapiens) (UniProt P08684); experiment: Cytochrome P450 Family 3 Subfamily A Member 4 (CYP3A4) small molecule antagonists: luciferase reporter qHTS assay (AID 1671201); note: nearly all actives have a fitted effect of over 50% in size; note: potency is the fitted concentration of half-maximal effect
Sequence of Cytochrome P450 3A4 (Homo sapiens) (P08684 whole entry, looked up): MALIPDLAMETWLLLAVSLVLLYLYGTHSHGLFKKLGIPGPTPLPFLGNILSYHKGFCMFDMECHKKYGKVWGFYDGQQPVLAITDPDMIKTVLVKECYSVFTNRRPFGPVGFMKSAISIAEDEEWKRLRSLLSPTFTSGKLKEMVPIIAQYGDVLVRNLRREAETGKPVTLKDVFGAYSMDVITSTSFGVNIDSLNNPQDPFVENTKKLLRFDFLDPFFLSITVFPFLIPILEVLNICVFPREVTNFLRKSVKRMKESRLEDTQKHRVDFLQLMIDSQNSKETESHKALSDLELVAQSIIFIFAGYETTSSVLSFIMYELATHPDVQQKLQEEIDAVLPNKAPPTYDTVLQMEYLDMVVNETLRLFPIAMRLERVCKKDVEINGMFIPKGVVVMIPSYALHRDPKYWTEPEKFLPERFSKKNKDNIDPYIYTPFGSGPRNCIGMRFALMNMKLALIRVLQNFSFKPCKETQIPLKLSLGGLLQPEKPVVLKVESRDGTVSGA
How it was run: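 P450-Glo CYP3A4 luminescent assay: compounds preincubated 10 min at room temperature with enzyme and proluciferin substrate, NADPH regeneration added, 1 h room-temperature reaction, stopped with luciferin detection reagent; luminescence read after 20 min. Ketoconazole positive control.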

[11] = target: Nuclear receptor subfamily 1 group I member 2 (Homo sapiens) (UniProt O75469); experiment: Human pregnane X receptor (PXR) activation by small molecules, qHTS assay (AID 1346985); note: nearly all actives have a fitted effect of over 40% in size
How it was run: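 DPX-2 cells (HepG2 co-transfected with a PXR response element and a CYP3A4-promoter luciferase construct) were seeded at 2,000 per well, rested 5 hr at 37C, then exposed to DMSO-dissolved compounds for 24 hr. Activation was read as luciferase luminescence.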

Row | Structure (SMILES) | Potency [1] | max activation [2] [%] | Potency [3] | Potency [4] | Potency [5] | Potency [6] | Potency [7] | Potency [8] | Potency [9] | Potency [10] | Potency [11]
1 | CCN(CC)CCOC(=O)C1(c2ccccc2)CCCC1 | inactive | 1.06 | inactive | 1.38 µM (active) | inactive | inactive |  |  |  |  | 
2 | CCCCOC(=O)/C=C\C(=O)OCCCC | inactive |  |  | inactive |  | inactive | inactive | 3.28 µM (active) | 7.34 µM (active) | inactive | 
3 | CC(C)c1ccc2c(C(C)C)cc(C(C)C)c(S(=O)(=O)O)c2c1 | inactive |  |  | inactive | 29.2 µM (active) | inactive | 25.2 µM (active) | inactive | inactive | inactive | 
4 | NC1CCN(c2nc3c(cc2F)c(=O)c(C(=O)O)cn3-c2ccc(F)cc2F)C1 (stereo not given) | inactive | -4.88 |  | inactive | inactive | inactive |  | inactive | inactive | inactive | 
5 | CCCC[C@H]1CN(CC2CCOCC2)C(=O)OC12CCN(C1(C)CCN(C(=O)c3c(C)ncnc3C)CC1)CC2 |  |  |  | inactive | inactive | 12.2 µM (active) | inactive | inactive | 35.2 µM (active) |  | 
6 | CCCCCCOC(=O)CCC | inactive |  |  | inactive | inactive | inactive | inactive | inactive | inactive | inactive | 
7 | CCCCOC(O)CC (stereo not given) | inactive |  |  | inactive | inactive | inactive | inactive | inactive | inactive | inactive | 
8 | C[C@H](CCC(=O)O)[C@H]1CC[C@H]2[C@@H]3[C@H](O)C[C@@H]4C[C@H](O)CC[C@]4(C)[C@H]3CC[C@]12C |  | -0.524 | inactive | 56.6 µM (active) |  | inactive | inactive |  | 31.8 µM (active) | inactive | inactive
9 | Cc1c(Cn2ccnc2)c2ccccc2n1CCC(=O)O | inactive | -1.57 | inactive |  | 3.09 µM (active) | inactive | inactive | 34.7 µM (active) | 12.3 µM (active) |  | inactive
10 | Oc1ccc(O)c2c(O)cccc12 |  |  |  | inactive | inactive | inactive | inactive |  | 39.6 µM (active) | inactive | 
11 | CCCCCCCCCCCCCCCBr | inactive |  |  | inactive | inactive | inactive | inactive | inactive |  | inactive | 
12 | CC(=O)NCCCS(=O)(=O)O | inactive | -4.66 | inactive | inactive | inactive | inactive | inactive | inactive |  | inactive | inactive
13 | CCN(CC)C(C)=O | inactive |  |  |  | inactive | inactive | inactive | inactive |  | inactive | 
14 | Oc1ccc(Sc2ccc(O)cc2)cc1 | inactive |  |  | 33.3 µM (active) | inactive | inactive | 51 µM (active) | 37.3 µM (active) | 41.9 µM (active) | 37.3 µM (active) | 
15 | Cc1cc(CC(=O)O)c(C)n1-c1ccc(Cl)cc1 | inactive | 0.177 | inactive |  | 15.5 µM (active) | inactive | inactive | 7.76 µM (active) | inactive |  | inactive
16 | N#CCCNCCC#N | inactive |  |  | inactive |  | inactive | inactive | inactive |  | inactive | 
17 | CCOC(=O)CC(=O)c1cc(F)c(Cl)nc1Cl | inactive |  |  | inactive |  | inactive | inactive |  |  | inactive | 
18 | c1ccc(CNCc2ccccc2)cc1 | inactive |  |  | 1.12 µM (active) | 44.8 µM (active) | inactive | inactive | 6.33 µM (active) | 25.2 µM (active) | inactive | 
19 | NCCCN(CCO)CCO | inactive |  |  |  | inactive | inactive | inactive | inactive |  | inactive | 

Row | Structure (SMILES) | Potency [1] | max activation [2] [%] | Potency [3] | Potency [4] | Potency [5] | Potency [6] | Potency [7] | Potency [8] | Potency [9] | Potency [10] | Potency [11]
20 | O=C(O)Cc1cc(I)c(Oc2ccc(O)c(I)c2)c(I)c1 | inactive | -1.77 |  |  |  | inactive |  |  |  |  | 
21 | Cc1cc(NC(=O)C(=O)O)cc(C)c1Oc1ccc(O)c2c1CCC2 | inactive |  |  |  | 35.6 µM (active) | inactive | inactive | 25.2 µM (active) |  | inactive | 
22 | CCCCOc1ccc(CC(=O)NO)cc1 |  | -0.916 | inactive | 15.5 µM (active) |  | inactive | inactive |  | 15.5 µM (active) | inactive | inactive
23 | CCCc1ccccc1 | inactive |  |  | inactive | inactive | inactive | inactive | inactive | inactive | inactive | 
24 | CN1CCC(=C2c3ccccc3CCc3sccc32)CC1 | inactive | 0.0937 | 28.2 µM (active) | 1.23 µM (active) | inactive | 16.9 µM (active) |  | 8.71 µM (active) | inactive | inactive | inactive
25 | Oc1ccc2c(c1)OCO2 | inactive |  |  | 39.6 µM (active) | 9.95 µM (active) | inactive | inactive | 19.9 µM (active) | 31.5 µM (active) | 22.3 µM (active) | 
26 | O=c1c2ccccc2nnn1CCl | inactive |  |  | 14.2 µM (active) | 71 µM (active) | inactive | 61.1 µM (active) |  | inactive | 11.2 µM (active) | 
27 | CCCC(C)C | inactive |  |  | inactive |  | inactive |  | 71.7 µM (active) | 63.9 µM (active) | inactive | 
28 | SC1CCCC1 | inactive |  |  | inactive | inactive | inactive | inactive | inactive | inactive | inactive | 
29 | CN(C)CCCNCCCN | inactive |  |  | 70.7 µM (active) | inactive | inactive | inactive |  | 35.4 µM (active) | inactive | 
30 | Cc1cc(O)ccc1N |  |  |  | 20.1 µM (active) | 20.1 µM (active) | inactive | 61.4 µM (active) | 17.9 µM (active) | 17.9 µM (active) | 11.3 µM (active) | 
31 | CC(=O)O[C@H]1C[C@@H]2CC[C@@H]3[C@H](CC[C@@]4(C)[C@H]3C[C@H]([N+]3(C)CCCCC3)[C@@H]4OC(C)=O)[C@@]2(C)C[C@@H]1N1CCCCC1 | inactive | -3.12 | inactive |  | inactive | inactive | inactive | inactive | inactive |  | inactive
32 | Cl/C(=C\n1cncn1)c1ccc(Cl)cc1Cl | inactive | -0.206 | 22.4 µM (active) | 15.5 µM (active) | 15.5 µM (active) | inactive |  | 1.38 µM (active) | 1.55 µM (active) | inactive | inactive
33 | O=C=NC1CCC(CC2CCC(N=C=O)CC2)CC1 (stereo not given) | inactive |  |  | 35.6 µM (active) |  | inactive |  | 79.6 µM (active) | 44.8 µM (active) | 3.99 µM (active) | 
34 | CC(=O)[C@@]1(O)CC[C@H]2[C@@H]3C[C@H](C)C4=CC(=O)CC[C@]4(C)[C@H]3CC[C@@]21C | inactive |  |  | 34.7 µM (active) |  | inactive |  | 1.95 µM (active) | inactive | inactive | 
35 | CCOC(=O)C1=NN(c2ccccc2)C(=O)C1 | inactive |  |  | inactive | 71 µM (active) | inactive |  | inactive |  | inactive | 
36 | CCCCCCCCCCCCC(=O)O | inactive |  |  | inactive | inactive | inactive |  | 71.3 µM (active) |  | inactive | 
37 | CN(C)CCCOc1nn(Cc2ccccc2)c2ccccc12 | inactive |  |  |  |  | 4.25 µM (active) |  |  |  |  | 
38 | CN(C)C/C=C(/c1ccc(Br)cc1)c1cccnc1 | inactive | -0.374 |  |  |  | 13.4 µM (active) |  |  |  |  | 
